Consider 20 compounds from the supplement of paper PMC11172423.

Values without a mark were called inactive.

The test system of the first test is Madurella mycetomatis MM55. Description: growth relative to untreated control; higher = less inhibition, active = 20 or less. As to conditions: 25 µM. The protocol:
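Hyphal fragments of M. mycetomatis MM55 or F. senegalensis CBS197.79 in RPMI 1640/MOPS were exposed to each MMV COVID Box or Global Health Priority Box compound at 100 or 25 µM for 7 days at 37 °C. Viability was read with MTS (490 nm, M. mycetomatis) or resazurin (600 nm, F. senegalensis), background-corrected with a medium-only control and expressed as % growth relative to the untreated growth control. Inhibition of more than 80% was taken as growth inhibition.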
In the case of `Cc1noc(C2CN(C(=O)c3ccc(Nc4nccc(-c5ccc(Cl)cc5)n4)cc3)C2)n1`, the growth is 122%.
On the same count and under the same terms, as for `O=C(Nc1cccc(Cl)c1)c1ccnc(N2CCC(N3CCCC3)CC2)c1`, the figure is 73.7%; as for `O=C1NCCN1CCN1CCC(c2cn(-c3ccc(F)cc3)c3ccc(Cl)cc23)CC1`, 5.95% (active).
On the same count and under the same terms, the result for `Oc1nc2ccccc2n1C1CCN(CCCC(c2ccc(F)cc2)c2ccc(F)cc2)CC1` reads 7.07% (active); that for `COc1ccc2cc1Oc1ccc(cc1)C[C@H]1c3cc(c(OC)cc3CCN1C)Oc1c(O)c(OC)cc3c1[C@@H](C2)N(C)CC3`, 5.48% (active).
Same read-out and setting: the result for `COc1ccc(-n2nc(C)c3c2NC(=O)CC3c2ccccc2OCc2ccc(F)cc2)cc1` (stereo not given) reads 41.5%; that for `CCCNc1nc(NC2CCCCC2)c2ccsc2n1`, 14.7% (active); that for `CO[C@H]1C[C@H](O[C@H]2[C@H](C)O[C@@H](O[C@@H]3/C(C)=C/C[C@@H]4C[C@@H](C[C@]5(C=C[C@H](C)[C@@H](C6CCCCC6)O5)O4)OC(=O)[C@@H]4C=C(C)[C@@H](O)[C@H]5OC/C(=C\C=C\[C@@H]3C)[C@]54O)C[C@@H]2OC)O[C@@H](C)[C@@H]1O`, 101%.
Turning to `CC(C)(C)Nc1ncc2nc(Nc3cccc(C(F)(F)F)c3)n(CC3CCNCC3)c2n1`, the growth is 107%.
The same measure, in the same setting: as for `CNc1ccc2cc(NC(=O)c3ccc(C(F)(F)F)c(Cl)c3)ccc2n1`, the figure is 6.89% (active); as for `CCCCCCO[C@@H](C)c1cccc(-c2csc(NC(=O)c3cc(Cl)c(/C=C(\C)C(=O)O)c(Cl)c3)n2)c1OC`, 81%.
The same measure, in the same setting: as for `CC(C)c1cc(Oc2ccccc2)cc(C(C)C)c1NC(=S)NC(C)(C)C`, the figure is 111%.
For `OC1(CN2CCC(Oc3cccc(C(F)(F)F)c3)CC2)CCNC1` (stereo not given), the growth is 5.37% (active).
The same measure, in the same setting: the result for `Cc1cc(Nc2cn3cc(-c4cnn(C(F)F)c4)ccc3n2)nc(C)n1` reads 95.2%; that for `CC(C)c1nc(CN(C)C(=O)N[C@H](C(=O)N[C@@H](Cc2ccccc2)C[C@H](O)[C@H](Cc2ccccc2)NC(=O)OCc2cncs2)C(C)C)cs1`, 74.1%; that for `COc1ccc(CCN(Cc2cccs2)C(=O)c2cc3sccc3n2C)cc1OC`, 5.66% (active).
On the same count and under the same terms, the result for `CCc1nn2c(Nc3ccncc3)cc(C)nc2c1-c1ccccc1` reads 96.8%; that for `CCCC(CCC)C(=O)O`, 76%.
`CC(=O)[C@@]1(O)CC[C@H]2[C@H]3CCC4=CC(=O)CC[C@@]4(C)[C@H]3CC[C@@]21C`: the growth was 80.2%.
The same measure, in the same setting: as for `NC(=O)c1nc(F)cnc1O`, the figure is 83.1%.

The test is the same for the next values; noted with them: 100 µM.
`Cc1noc(C2CN(C(=O)c3ccc(Nc4nccc(-c5ccc(Cl)cc5)n4)cc3)C2)n1`: the growth is 73.7%.
Regarding `O=C(Nc1cccc(Cl)c1)c1ccnc(N2CCC(N3CCCC3)CC2)c1`, the growth is 5.81% (active).
Same read-out and setting: as for `O=C1NCCN1CCN1CCC(c2cn(-c3ccc(F)cc3)c3ccc(Cl)cc23)CC1`, the figure is 4.92% (active); as for `Oc1nc2ccccc2n1C1CCN(CCCC(c2ccc(F)cc2)c2ccc(F)cc2)CC1`, 64.9%.
The same measure, in the same setting: the result for `COc1ccc2cc1Oc1ccc(cc1)C[C@H]1c3cc(c(OC)cc3CCN1C)Oc1c(O)c(OC)cc3c1[C@@H](C2)N(C)CC3` reads 5.12% (active); that for `COc1ccc(-n2nc(C)c3c2NC(=O)CC3c2ccccc2OCc2ccc(F)cc2)cc1` (stereo not given), 52.4%; that for `CCCNc1nc(NC2CCCCC2)c2ccsc2n1`, 48.2%.
The same measure, in the same setting: as for `CO[C@H]1C[C@H](O[C@H]2[C@H](C)O[C@@H](O[C@@H]3/C(C)=C/C[C@@H]4C[C@@H](C[C@]5(C=C[C@H](C)[C@@H](C6CCCCC6)O5)O4)OC(=O)[C@@H]4C=C(C)[C@@H](O)[C@H]5OC/C(=C\C=C\[C@@H]3C)[C@]54O)C[C@@H]2OC)O[C@@H](C)[C@@H]1O`, the figure is 125%; as for `CC(C)(C)Nc1ncc2nc(Nc3cccc(C(F)(F)F)c3)n(CC3CCNCC3)c2n1`, 69.3%.
For `CNc1ccc2cc(NC(=O)c3ccc(C(F)(F)F)c(Cl)c3)ccc2n1`, the growth was 77.4%.
For the compound `CCCCCCO[C@@H](C)c1cccc(-c2csc(NC(=O)c3cc(Cl)c(/C=C(\C)C(=O)O)c(Cl)c3)n2)c1OC`, the growth is 85.9%.
Same read-out and setting: the result for `CC(C)c1cc(Oc2ccccc2)cc(C(C)C)c1NC(=S)NC(C)(C)C` reads 166%; that for `OC1(CN2CCC(Oc3cccc(C(F)(F)F)c3)CC2)CCNC1` (stereo not given), 12.9% (active); that for `Cc1cc(Nc2cn3cc(-c4cnn(C(F)F)c4)ccc3n2)nc(C)n1`, 58.6%.
Still for that read-out and setting: the result for `CC(C)c1nc(CN(C)C(=O)N[C@H](C(=O)N[C@@H](Cc2ccccc2)C[C@H](O)[C@H](Cc2ccccc2)NC(=O)OCc2cncs2)C(C)C)cs1` reads 82.2%; that for `COc1ccc(CCN(Cc2cccs2)C(=O)c2cc3sccc3n2C)cc1OC`, 31.3%.
Consider `CCc1nn2c(Nc3ccncc3)cc(C)nc2c1-c1ccccc1`, for which the growth was 75.7%.
Consider `CCCC(CCC)C(=O)O`, for which the growth was 79.4%.
Same read-out and setting: the result for `CC(=O)[C@@]1(O)CC[C@H]2[C@H]3CCC4=CC(=O)CC[C@@]4(C)[C@H]3CC[C@@]21C` reads 83.8%.
`NC(=O)c1nc(F)cnc1O`: the growth is 84.1%.
